# Test results as given in article PMC5540273 (PLoS ONE, 2017).
# Where “and” joins values, the source holds several entries; their conditions need not be identical. Equal entries are not always repeated. Where two headings read alike, the source gives them in different places.
# Key:
# NEK3 = settings: concentration: 1 μM, replicates: in singlicate, n = 1
# NEK4 = settings: concentration: 1 μM, replicates: in singlicate, n = 1
# NEK5 = settings: concentration: 1 μM, replicates: in singlicate, n = 1
# NEK6 = settings: concentration: 1 μM, replicates: in singlicate, n = 1
# NEK7 = settings: concentration: 1 μM, replicates: in singlicate; n = 1
# NEK9 = settings: concentration: 1 μM, replicates: in singlicate, n = 1
# NIK = system: T1, NIK; settings: concentration: 1 μM, replicates: in singlicate, n = 1
# T1 construct: gene MAP3K14
# NIM1 = system: T2, NIM1; settings: concentration: 1 μM, replicates: in singlicate; n = 1
# T2 construct: gene MGC42105
# NLK = settings: concentration: 1 μM, replicates: in singlicate, n = 1
# OSR1 = system: T3, OSR1; settings: concentration: 1 μM, replicates: in singlicate, n = 1
# T3 construct: gene OXSR1
# PAK1 = settings: concentration: 1 μM, replicates: in singlicate, n = 1
# PAK2 = settings: concentration: 1 μM, replicates: in singlicate, n = 1
# PAK3 = settings: concentration: 1 μM, replicates: in singlicate; n = 1
# PAK4 = settings: concentration: 1 μM, replicates: in singlicate; n = 1
# PAK6 = settings: concentration: 1 μM, replicates: in singlicate; n = 1
# PAK7 = settings: concentration: 1 μM, replicates: in singlicate, n = 1
# PCTK1 = system: T4, PCTK1; settings: concentration: 1 μM, replicates: in singlicate; n = 1
# T4 construct: gene CDK16
# PCTK2 = system: T5, PCTK2; settings: concentration: 1 μM, replicates: in singlicate, n = 1
# T5 construct: gene CDK17
# PCTK3 = system: T6, PCTK3; settings: concentration: 1 μM, replicates: in singlicate, n = 1
# T6 construct: gene CDK18
# PDGFRA = settings: concentration: 1 μM, replicates: in singlicate, n = 1
# 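Further: KINOMEscan kinase panel screen.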
compound,measurement,setting,value
O=C(Nc1ccccc1)Nc1ccc(Oc2ccc3nccn3n2)cc1,%Inh,NEK3,8%
same,%Inh,NEK4,0%
same,%Inh,NEK5,20%
same,%Inh,NEK6,0%
same,%Inh,NEK7,0%
same,%Inh,NEK9,0%
same,%Inh,NIK,0%
same,%Inh,NIM1,0%
same,%Inh,NLK,2%
same,%Inh,OSR1,0%
same,%Inh,PAK1,0%
same,%Inh,PAK2,8%
same,%Inh,PAK3,0%
same,%Inh,PAK4,0%
same,%Inh,PAK6,0%
same,%Inh,PAK7,0%
same,%Inh,PCTK1,0%
same,%Inh,PCTK2,2%
same,%Inh,PCTK3,0%
same,%Inh,PDGFRA,83%
COc1cc2c(Nc3cccc(NC(=O)c4ccccc4)c3)ncnc2cc1OCCCN1CCOCC1 [GSK223810],%Inh,NEK3,0%
same,%Inh,NEK4,0%
same,%Inh,NEK5,0%
same,%Inh,NEK6,0%
same,%Inh,NEK7,0%
same,%Inh,NEK9,21%
same,%Inh,NIK,0%
same,%Inh,NIM1,0%
same,%Inh,NLK,33%
same,%Inh,OSR1,16%
same,%Inh,PAK1,4%
same,%Inh,PAK2,0%
same,%Inh,PAK3,5%
same,%Inh,PAK4,0%
same,%Inh,PAK6,0%
same,%Inh,PAK7,0%
same,%Inh,PCTK1,0%
same,%Inh,PCTK2,0%
same,%Inh,PCTK3,22%
same,%Inh,PDGFRA,63%
c1ccc(-c2ccc3c(-c4ccnc(Nc5ccc6c(c5)OCCO6)n4)cnn3n2)cc1 [GW818941],%Inh,NEK3,0%
same,%Inh,NEK4,4%
same,%Inh,NEK5,14%
same,%Inh,NEK6,15%
same,%Inh,NEK7,43%
same,%Inh,NEK9,27%
same,%Inh,NIK,10%
same,%Inh,NIM1,7%
same,%Inh,NLK,17%
same,%Inh,OSR1,0%
same,%Inh,PAK1,6%
same,%Inh,PAK2,28%
same,%Inh,PAK3,18%
same,%Inh,PAK4,0%
same,%Inh,PAK6,83%
same,%Inh,PAK7,0%
same,%Inh,PCTK1,0%
same,%Inh,PCTK2,7%
same,%Inh,PCTK3,0%
same,%Inh,PDGFRA,8%
COc1cc2ncnc(Nc3ccc(OCc4ccccc4Br)c(Cl)c3)c2cc1OC.Cl [GI261590],%Inh,NEK3,12%
same,%Inh,NEK4,0%
same,%Inh,NEK5,14%
same,%Inh,NEK6,0%
same,%Inh,NEK7,0%
same,%Inh,NEK9,0%
same,%Inh,NIK,20%
same,%Inh,NIM1,22%
same,%Inh,NLK,26%
same,%Inh,OSR1,0%
same,%Inh,PAK1,14%
same,%Inh,PAK2,22%
same,%Inh,PAK3,38%
same,%Inh,PAK4,0%
same,%Inh,PAK6,0%
same,%Inh,PAK7,5%
same,%Inh,PCTK1,0%
same,%Inh,PCTK2,0%
same,%Inh,PCTK3,0%
same,%Inh,PDGFRA,0%
Cc1ccc(O)cc1Nc1cc(C(F)(F)F)nc2ccc(-c3ccncc3)cc12 [GW630823],%Inh,NEK3,0%
same,%Inh,NEK4,0%
same,%Inh,NEK5,6%
same,%Inh,NEK6,8%
same,%Inh,NEK7,58%
same,%Inh,NEK9,42%
same,%Inh,NIK,0%
same,%Inh,NIM1,0%
same,%Inh,NLK,10%
same,%Inh,OSR1,0%
same,%Inh,PAK1,21%
same,%Inh,PAK2,10%
same,%Inh,PAK3,0%
same,%Inh,PAK4,21%
same,%Inh,PAK6,20%
same,%Inh,PAK7,7%
same,%Inh,PCTK1,0%
same,%Inh,PCTK2,2%
same,%Inh,PCTK3,0%
same,%Inh,PDGFRA,0%
CNc1nccc(-c2c(-c3ccc(F)cc3)ncn2C2CCN(C)CC2)n1 [SB-222903],%Inh,NEK3,17%
same,%Inh,NEK4,0%
same,%Inh,NEK5,0%
same,%Inh,NEK6,0%
same,%Inh,NEK7,0%
same,%Inh,NEK9,0%
same,%Inh,NIK,31%
same,%Inh,NIM1,0%
same,%Inh,NLK,83%
same,%Inh,OSR1,0%
same,%Inh,PAK1,0%
same,%Inh,PAK2,13%
same,%Inh,PAK3,0%
same,%Inh,PAK4,0%
same,%Inh,PAK6,0%
same,%Inh,PAK7,0%
same,%Inh,PCTK1,0%
same,%Inh,PCTK2,0%
same,%Inh,PCTK3,0%
same,%Inh,PDGFRA,0%
CCc1nc(-c2cccc(N(C)S(=O)(=O)c3ccccc3)c2)c(-c2ccnc(Nc3ccc(N4CCN(C(C)=O)CC4)nc3)n2)s1 [GSK1645895],%Inh,NEK3,9%
same,%Inh,NEK4,19%
same,%Inh,NEK5,0%
same,%Inh,NEK6,0%
same,%Inh,NEK7,0%
same,%Inh,NEK9,14%
same,%Inh,NIK,0%
same,%Inh,NIM1,0%
same,%Inh,NLK,8%
same,%Inh,OSR1,3%
same,%Inh,PAK1,6%
same,%Inh,PAK2,0%
same,%Inh,PAK3,0%
same,%Inh,PAK4,0%
same,%Inh,PAK6,5%
same,%Inh,PAK7,5%
same,%Inh,PCTK1,8%
same,%Inh,PCTK2,24%
same,%Inh,PCTK3,4%
same,%Inh,PDGFRA,14%
Cc1ccc(C)c(NC(=O)NCCNc2ccnc(Nc3ccc(F)cc3)n2)c1 [GSK1379878],%Inh,NEK3,0%
same,%Inh,NEK4,0%
same,%Inh,NEK5,3%
same,%Inh,NEK6,0%
same,%Inh,NEK7,0%
same,%Inh,NEK9,9%
same,%Inh,NIK,10%
same,%Inh,NIM1,0%
same,%Inh,NLK,0%
same,%Inh,OSR1,0%
same,%Inh,PAK1,0%
same,%Inh,PAK2,0%
same,%Inh,PAK3,0%
same,%Inh,PAK4,0%
same,%Inh,PAK6,100%
same,%Inh,PAK7,0%
same,%Inh,PCTK1,0%
same,%Inh,PCTK2,0%
same,%Inh,PCTK3,0%
same,%Inh,PDGFRA,0%
C[C@@H]1CCN(C(=O)CO)C[C@@H]1N(C)c1ncnc2[nH]ccc12,%Inh,NEK3,38%
same,%Inh,NEK4,0%
same,%Inh,NEK5,1%
same,%Inh,NEK6,0%
same,%Inh,NEK7,0%
same,%Inh,NEK9,0%
same,%Inh,NIK,0%
same,%Inh,NIM1,0%
same,%Inh,NLK,100%
same,%Inh,OSR1,0%
same,%Inh,PAK1,0%
same,%Inh,PAK2,0%
same,%Inh,PAK3,0%
same,%Inh,PAK4,0%
same,%Inh,PAK6,0%
same,%Inh,PAK7,2%
same,%Inh,PCTK1,0%
same,%Inh,PCTK2,0%
same,%Inh,PCTK3,4%
same,%Inh,PDGFRA,0%
COc1ccc(-c2nc3n(c2-c2ccncc2)CCC3)cc1 [SKF-104493],%Inh,NEK3; 1 µM,19% and 0%
same,%Inh,NEK4; 1 µM,19% and 0%
same,%Inh,NEK5; 1 µM,0% and 16%
same,%Inh,NEK6; 1 µM,5% and 0%
same,%Inh,NEK7,0%
same,%Inh,NEK9; 1 µM,0% and 23%
same,%Inh,NIK; 1 µM,0% and 6%
same,%Inh,NIM1,19%
same,%Inh,NLK; 1 µM,28% and 64%
same,%Inh,OSR1; 1 µM,2% and 0%
same,%Inh,PAK1; 1 µM,0% and 27%
same,%Inh,PAK2; 1 µM,23% and 10%
same,%Inh,PAK3,0%
same,%Inh,PAK4,0%
same,%Inh,PAK6,0%
same,%Inh,PAK7; 1 µM,0% and 15%
same,%Inh,PCTK1,0%
same,%Inh,PCTK2; 1 µM,3% and 0%
same,%Inh,PCTK3; 1 µM,0% and 28%
same,%Inh,PDGFRA; 1 µM,25% and 3%
